{
  "source": "PubChem BioAssay (NCATS)",
  "note": "Results filed as inconclusive are left out. Calls of active or inactive are those of the source. Calls come from the whole dose curve; as a rule, active = well fitted inhibition curve with a large enough effect; inconclusive = small, poorly fitted or top-dose-only effect; inactive = no such curve, though single readings can be large or run the other way. Potency is the fitted concentration of half-maximal effect.",
  "data": [
    {"assay": "BET inhibitor-based combinations targeting novel dependencies in MECOM-rearranged (r) AML: OCI-AML3 cell line (AID 2202232); note: nearly all actives have a fitted effect of over 35% in size", "details": "CellTiter-Glo luminescence, 48 h; Potency: OCI-AML3 viability; series mostly up to 46 µM; viability (% of control): at the top concentration", "from_the_text": "Ecotropic viral insertion site 1 (EVI1) is located on chromosome 3q26.2 as part of the MECOM (MDS and EVI1 complex) locus. Under normal hematopoiesis, EVI1 is a regulator of hematopoietic stem cell maintenance and self-renewal and EVI1 levels decrease as the cells differentiate. In approximately 5-10% of de novo acute myeloid leukemia (AML) EVI1 is aberrantly expressed, including Chromosomal inv(3)(q21;q26.2) or t(3;3)(q21;q26.2) alterations (MECOM-r) that account for about 50% of AML with EVI1 overexpression 31. AMLs with high levels of EVI1 have a poor prognosis and an overall survival time averaging between 10-14 months. EVI1 overexpression confers resistance in leukemia cells, highlighting the need to develop new targeted therapies for EVI1 overexpressing AMLs.\nHere, we performed an unbiased chemical drug screening by evaluating the single agent activity of a collection of 2,480 oncology-focused, approved and investigational drugs (NCATS Mechanism Interrogation Plates, MIPE v5.0) against a panel of seven AML cell lines. These included four MECOM-r cell-lines (AML-191, AML-194, UCSD-AML1 and HNT-34) and three non-MECOM-r AMLs (MV4-11, OCI-AML3 and SET-2). Exploiting the mechanistic redundancy built in the library, we identified target-level sensitivities in MECOM-r AML cells and relative activity as compared to other AML subtypes.\nA collection of 2480 mechanistically annotated dugs (MIPE v5.0) was used to screen four 3q26.2 rearranged AML cell lines and three non-3q26.2 rearranged AML cell lines. This library purposely exploits redundancy by including multiple inhibitors of key onco-targets, while simultaneously encompassing mechanistic diversity, targeting more than 800 distinct mechanisms of action. Briefly, cells were seeded in 5 uL of growth media using a Multidrop Combi dispenser into 1536 well white polystyrene tissue culture treated plates (Corning) at a density of 500cells/well. For each cell-line, for each of the 2480 drugs in MIPE v5.0 library, an 11-point dose curve was generated via a 1536 pin-tool. Plates were incubated for 48 hr at standard incubator conditions, covered by a stainless steel gasketed lid to prevent evaporation. Cell viability was determined by luminescence based, Cell Titer Glo assay (Promega). In detail, 3 uL of Cell Titer Glo were added to each well and plates were incubated at room temperature for 15 min with a stainless-steel lid in place. Luminescence readings were taken using a Viewlux (PerkinElmer) with a 2 s exposure time per plate. Compound dose-response curves were normalized to DMSO and empty well controls on each plate. Quantitative drug activity data from dose-response curves was determined utilizing area Under the Curve (AUC) and Z-transformed AUC (Z-AUC, a mean-centering transformation applied to each individual cell-line screened).", "values": [
      {"smiles": "COc1ccc(CCN(C)CCCOc2ccc(S(=O)(=O)c3[nH]c4ccccc4c3C(C)C)cc2)cc1OC", "Potency": "16.6 µM (active)"},
      {"smiles": "Cc1cn(CCN2CCN(c3ccccc3-c3cc(C#N)cc(C(=O)NCCCN4CCCC4)c3)CC2)c2ccccc12", "Potency": "18.6 µM (active)"},
      {"smiles": "N#Cc1c(O)c2c(-c3ccc(-c4ccccc4O)cc3)csc2[nH]c1=O", "viability (% of control)": "118% (inactive)"},
      {"smiles": "CCCCN(CCCC)CC(O)c1cc(Cl)cc2c1-c1ccc(Cl)cc1/C2=C/c1ccc(Cl)cc1", "note": "(stereo not given)", "viability (% of control)": "96.8% (inactive)"},
      {"smiles": "CC(C)(C)OC(=O)CN(Cc1ccc(Cl)cc1)Cc1ccc([N+](=O)[O-])s1", "Potency": "7.42 µM (active)"},
      {"smiles": "O=C(COCC(=O)N1CCN(C(c2ccccc2)c2ccccc2)CC1)Nc1ccc(Cl)cc1C(=O)O", "viability (% of control)": "101% (inactive)"},
      {"smiles": "CCCCS(=N)(=O)CCC(N)C(=O)O", "note": "(stereo not given)", "Potency": "9.59 µM (active)"},
      {"smiles": "CN1C(=O)C[C@H](C(=O)N[C@@H](Cc2cnc[nH]2)C(=O)N2CCC[C@@H]2C(N)=O)NC1=O", "Potency": "18.6 µM (active)"},
      {"smiles": "Oc1ccc(/C=C/c2cc(O)cc(O)c2)cc1", "Potency": "14.8 µM (active)"},
      {"smiles": "CCOC(=O)[C@H](CCc1ccccc1)N[C@@H](C)C(=O)N1[C@H](C(=O)O)C[C@@H]2CCC[C@@H]21", "viability (% of control)": "105% (inactive)"},
      {"smiles": "CCOC(=O)C=C[C@H](C[C@@H]1CCNC1=O)NC(=O)[C@@H](CC(=O)[C@@H](NC(=O)c1cc(C)on1)C(C)C)Cc1ccc(F)cc1", "viability (% of control)": "115% (inactive)"},
      {"smiles": "CCCCN(CCCC)C(=O)CN1C[C@H](c2ccc3c(c2)OCO3)[C@@H](C(=O)O)[C@@H]1c1ccc(OC)cc1", "viability (% of control)": "136% (inactive)"},
      {"smiles": "CCC1(c2ccccc2)C(=O)NCNC1=O", "viability (% of control)": "107% (inactive)"},
      {"smiles": "CCCOc1ccc(CCc2nc3cc(-c4c(C)noc4C)ccc3n2CCN2CCOCC2)cc1", "Potency": "16.6 µM (active)"},
      {"smiles": "CC(C)c1ccc2oc3nc(N)c(C(=O)O)cc3c(=O)c2c1", "Potency": "14.8 µM (active)"},
      {"smiles": "COc1c(C)cc(NC(=O)c2nn(Cc3ccc(F)cc3)c3c2CN(C(=O)c2ccc[nH]2)C[C@]3(C)C(N)=O)cc1C", "viability (% of control)": "113% [at 8.46 µM] (inactive)"},
      {"smiles": "C[C@H]1COc2c(N3CCN(C)CC3)c(F)cc3c(=O)c(C(=O)O)cn1c23", "viability (% of control)": "125% (inactive)"},
      {"smiles": "CNC(=O)c1ccccc1Nc1nc(Nc2ccc3c(c2OC)CCC[C@@H](N2CCN(CCO)CC2)C3)ncc1Cl", "viability (% of control)": "140% (inactive)"},
      {"smiles": "CC(C)n1nc(-c2ccc3oc(N)nc3c2)c2c(N)ncnc21", "Potency": "0.417 µM (active)"},
      {"smiles": "CC(C)c1cc(C(=O)N2Cc3ccc(CN4CCN(C)CC4)cc3C2)c(O)cc1O", "Potency": "0.296 µM (active)"},
      {"smiles": "O=C(Nc1ccccc1-c1cn2c(CN3CCNCC3)csc2n1)c1cnc2ccccc2n1", "Potency": "20.9 µM (active)"},
      {"smiles": "Cc1[nH]c2ccc(F)cc2c1-c1nc2c3cccnc3c3ncccc3c2[nH]1", "Potency": "0.679 µM (active)"},
      {"smiles": "COc1cc2c(NC3CCN(C(C)C)CC3)nc(C3CCCCC3)nc2cc1OCCCN1CCCC1", "Potency": "18.6 µM (active)"},
      {"smiles": "CCC(C)N(C)C(=O)c1cc2ccccc2c(-c2ccccc2Cl)n1", "note": "(stereo not given)", "viability (% of control)": "96.9% (inactive)"},
      {"smiles": "COc1ccc2cccc(CCNC(C)=O)c2c1", "viability (% of control)": "99.2% (inactive)"},
      {"smiles": "CC(C)c1ccc2c(c1)c(SC(C)(C)C)c(CC(C)(C)C(=O)O)n2Cc1ccc(Cl)cc1", "Potency": "20.9 µM (active)"},
      {"smiles": "CNC(=O)c1cccc2cc(Oc3ccnc4cc(OCC5(N)CC5)c(OC)cc34)ccc12", "Potency": "23.5 µM (active)"},
      {"smiles": "Oc1ccc(C2=Cc3ccc(O)cc3OC2)cc1", "Potency": "0.525 µM (active)"},
      {"smiles": "CC(=O)SCC(Cc1ccccc1)C(=O)NCC(=O)OCc1ccccc1", "note": "(stereo not given)", "viability (% of control)": "108% (inactive)"},
      {"smiles": "O=C1N(c2ccccc2)c2ccccc2C1(Cc1ccncc1)Cc1ccncc1", "viability (% of control)": "115% (inactive)"},
      {"smiles": "O=C(O)CC1CCC(c2ccc(-c3ccc(Nc4ccc(C(F)(F)F)nc4)cn3)cc2)CC1", "note": "(stereo not given)", "viability (% of control)": "96% (inactive)"},
      {"smiles": "Cc1c(-c2ccnn2C)cc(C(=O)NCc2ccc(S(C)(=O)=O)cn2)c(=O)n1-c1cccc(C(F)(F)F)c1", "viability (% of control)": "86.9% (inactive)"},
      {"smiles": "CC1CNc2c(cccc2S(=O)(=O)N[C@@H](CCCN=C(N)N)C(=O)N2CC[C@@H](C)C[C@@H]2C(=O)O)C1", "note": "(stereo not given in full)", "viability (% of control)": "107% (inactive)"},
      {"smiles": "CO[C@H]1C[C@@H]2CC[C@@H](C)[C@@](O)(O2)C(=O)C(=O)N2CCCC[C@H]2C(=O)O[C@H]([C@H](C)C[C@@H]2CC[C@@H](OP(C)(C)=O)[C@H](OC)C2)CC(=O)[C@H](C)/C=C(\\C)[C@@H](O)[C@@H](OC)C(=O)[C@H](C)C[C@H](C)/C=C/C=C/C=C/1C", "Potency": "23.5 µM (active)"},
      {"smiles": "CC(NCCc1ccc(O)cc1)C(O)c1ccc(O)cc1", "note": "(stereo not given)", "viability (% of control)": "98.3% (inactive)"},
      {"smiles": "NC(=O)[C@H]1CCS[C@@H]2C[C@]3(CCCN3C(=O)Cc3ccc(NC(=O)COc4ccc(Cl)cc4Cl)cc3)C(=O)N12", "Potency": "9.34 µM (active)"},
      {"smiles": "COc1ccc(C2(C#N)CCC(C(=O)O)CC2)cc1OC1CCCC1", "note": "(stereo not given)", "viability (% of control)": "124% (inactive)"},
      {"smiles": "NC(=O)NO", "viability (% of control)": "115% (inactive)"},
      {"smiles": "CC1(C)CC(=O)c2c(C(F)(F)F)nn(-c3ccc(C(N)=O)c(NC4CCC(OC(=O)CN)CC4)c3)c2C1", "note": "(stereo not given)", "Potency": "0.209 µM (active)"},
      {"smiles": "CN(C)c1nc(N(C)C)nc(N(C)C)n1", "viability (% of control)": "129% (inactive)"}
    ]}
  ]
}
